Laboratory results taken from PubChem BioAssay (NCI).
About 83,000 compounds went through this panel and 20% of them were active in at least one assay; those are over-represented in the sample as a whole.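 Activity criterion: percent growth below 10, measured after cells in 96-well plates were exposed to a single compound concentration for 48 hours.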 Activity calls are given as the source filed them.

Tested on: A498 renal
Test: NCI-60 one-dose screen, 48 h (100 = growth as untreated, 0 = no growth, -100 = all killed)
Conditions: 10 µM unless noted

| Structure (SMILES) | growth |
| --- | --- |
| CN1C(=O)N(C)C2C1NN=c1s/c(=C\c3ccccc3)c(=O)n12 (stereo not drawn) | 4.23% (active) |
| CCn1c(C)nc2cc(C(N)=O)ccc21 | 107% (inactive) |
| Cc1ccc(/C=C/c2c(C(=O)/C=C/c3ccc(Cl)cc3)c(C)nc3ccccc23)cc1 | -16.1% (active) |
| COc1ccc2[nH]c(O)c(/C=c3/cc4c(c(-c5ccc(F)c(OC)c5)n3)=Nc3ccccc3-4)c2c1 | 69.6% (inactive) |
| O=C(Cc1ccc(F)c(F)c1)Nc1cc(C2(C(F)(F)F)CC2)nn1Cc1ccccc1 | -34% (active) |
| C#CCOc1nc(C)cc(C)c1C#N | 87.7% (inactive) |
| O=C1NC(=Nc2ccc(Cl)cc2)S/C1=C\c1cn(-c2ccccc2)nc1-c1ccccc1 | 79.7% (inactive) |
| COc1cccc(-c2nn(-c3ccccc3)cc2-c2ccnc(NCCNC(=O)Nc3cccc(C(F)(F)F)c3)c2)c1 | 39.7% (inactive) |
| COc1cc2ncn3c(=O)c4c5c(sc4nc3c2cc1OC)CCCC5 | 112% (inactive) |
| CCN1C(=O)N(CC)C2Nn3c(s/c(=C4\C(=O)N(C)c5ccccc54)c3=O)=NC21 (stereo not drawn) | -2.65% (active) |
| Cc1c(C)c2c(c(C)c1OCC(=O)O)CC[C@@](C)(CCC[C@@H](C)CCC[C@@H](C)CCCC(C)C)O2 | -37.5% [50 µM] (active) |
| Cc1occc1-c1n[nH]c(=S)n1N1C(=O)CSC1=S | 101% (inactive) |
| COc1ccc2c(c1)O/C(=C/c1ccc(OCC(=O)c3ccccc3)cc1)C2=O | 170% (inactive) |
| c1ccc(-c2nc([P+](c3ccccc3)(c3ccccc3)c3ccccc3)c(N3CCOCC3)o2)cc1 | 11.7% (inactive) |
| Cc1cccc(Cc2cnc(NC(=O)/C=C/c3ccco3)s2)c1 | 13.8% (inactive) |
| CCN(CC)CCCC(C)Nc1c2ccc(Cl)cc2nc2ccc(O)cc12 (stereo not drawn) | 90.7% (inactive) |
| COC1=CC(=O)C[C@@H](C)[C@]12Oc1c(Cl)c(OC)cc(OC)c1C2=O | 114% (inactive) |
| CC1=C(SCCC(=O)OC(C[Se]C2=C(C)C(=O)c3ccccc3C2=O)C(=O)NCCCCCC(=O)OCc2ccccc2)C(=O)c2ccccc2C1=O (stereo not drawn) | 70.8% (inactive) |
| O=c1c2c3c(sc2nc(N/N=C/c2ccc(Br)cc2)n1Cc1ccccc1)CCCC3 | 78.4% (inactive) |

| Structure (SMILES) | growth |
| --- | --- |
| CC(=O)O[C@]1(C(C)=O)CCC2C3C[C@H](C)C4=CC(=O)CC[C@]4(C)C3CC[C@@]21C (stereo partly drawn) | 103% (inactive) |
| Nc1ccc2c(c1)c(N)nn2C(=O)Nc1ccc(Cc2ccccc2)cc1 | 103% (inactive) |
| Cc1cc(NCc2cc(Nc3ccnc4cc(Cl)ccc34)ccc2F)nc(N2CCSCC2)n1 | 45% (inactive) |
| CN(C)CCC=C1c2ccccc2C(C)(C)c2ccccc21 | 91% (inactive) |
| COc1ccc(NC(=O)CSc2nc(C)c(C(C)=O)n2-c2ccc([N+](=O)[O-])cc2)cc1 | 58.1% (inactive) |
| COC(=O)c1c2c(c(C)[n+]([O-])c1C)C(=O)C(NCc1ccc(F)cc1)=CC2=O | 98.6% (inactive) |
| Cc1c(C(=O)NC(Cc2ccccc2)C(O)C(=O)NCc2ccc(F)cc2)[nH]c2ccccc2c1=O (stereo not drawn) | 107% (inactive) |
| COC1=C(OC)C(=O)C(OC)=C(OC)C1=O | 77.2% (inactive) |
| CCN(CC)Cc1cccc(C(=O)OC)c1 | 115% (inactive) |
| C[C@H](NC(=O)[C@@H]1CSSC[C@@H](NC(=O)c2nc3ccccc3cc2O)C(=O)NCC(=O)N1C)c1ccccc1 | 112% (inactive) |
| O=c1ssc(Cl)c1-c1ccccc1 | 108% (inactive) |
| O=S(=O)(NCCCNc1cc(-c2c(-c3cccc(O)c3)nc3sccn23)ccn1)c1cccc(Cl)c1 | 80.4% (inactive) |
| CCOC(=O)/C=C/c1cc2cc(-c3csc4ccccc34)ccc2[nH]1 | 89.8% (inactive) |
| Cn1cc(-c2csc(-c3ccccc3)n2)c2cccnc21 | -82.4% [100 µM] (active) |
| O=c1[nH]nc(-c2ccccc2)c2c(-c3ccccc3)onc12 | 7.76% (active) |
| Cc1ccccc1NC(=O)N/C(N)=N/c1nc(-c2cccc([N+](=O)[O-])c2)cs1 | -3.64% (active) |
| COc1cc2c(cc1-c1c(C)noc1C)ncc1nc(C3CCC(F)(F)CC3)n(C3CCC(OC(F)F)CC3)c12 (stereo not drawn) | 61.2% (inactive) |
| N#C/C(=C\c1ccc(Br)cc1)n1nnc2cc(F)c(F)cc21 | 26.8% (inactive) |
| CSc1n(Cc2ccc3ccccc3c2)c(C)c[n+]1Cc1ccc2ccccc2c1 | -32.3% (active) |

Tested on: CCRF-CEM leukemia
Test: as above
Conditions: 10 µM unless noted

| Structure (SMILES) | growth |
| --- | --- |
| CN1C(=O)N(C)C2C1NN=c1s/c(=C\c3ccccc3)c(=O)n12 (stereo not drawn) | 42.2% (inactive) |
| CCn1c(C)nc2cc(C(N)=O)ccc21 | 95.4% (inactive) |
| Cc1ccc(/C=C/c2c(C(=O)/C=C/c3ccc(Cl)cc3)c(C)nc3ccccc23)cc1 | 4.53% (active) |
| O=C(Cc1ccc(F)c(F)c1)Nc1cc(C2(C(F)(F)F)CC2)nn1Cc1ccccc1 | 20.1% (inactive) |
| C#CCOc1nc(C)cc(C)c1C#N | 109% (inactive) |
| O=C1NC(=Nc2ccc(Cl)cc2)S/C1=C\c1cn(-c2ccccc2)nc1-c1ccccc1 | 60.6% (inactive) |
| COc1cccc(-c2nn(-c3ccccc3)cc2-c2ccnc(NCCNC(=O)Nc3cccc(C(F)(F)F)c3)c2)c1 | 28.7% (inactive) |
| COc1cc2ncn3c(=O)c4c5c(sc4nc3c2cc1OC)CCCC5 | 137% (inactive) |
| CCN1C(=O)N(CC)C2Nn3c(s/c(=C4\C(=O)N(C)c5ccccc54)c3=O)=NC21 (stereo not drawn) | 35.8% (inactive) |
| c1ccc(-c2nc([P+](c3ccccc3)(c3ccccc3)c3ccccc3)c(N3CCOCC3)o2)cc1 | 13.4% (inactive) |
| CCN(CC)CCCC(C)Nc1c2ccc(Cl)cc2nc2ccc(O)cc12 (stereo not drawn) | 48.3% (inactive) |
| COC1=CC(=O)C[C@@H](C)[C@]12Oc1c(Cl)c(OC)cc(OC)c1C2=O | 93.9% (inactive) |
| CC1=C(SCCC(=O)OC(C[Se]C2=C(C)C(=O)c3ccccc3C2=O)C(=O)NCCCCCC(=O)OCc2ccccc2)C(=O)c2ccccc2C1=O (stereo not drawn) | 10.8% (inactive) |
| CC(=O)O[C@]1(C(C)=O)CCC2C3C[C@H](C)C4=CC(=O)CC[C@]4(C)C3CC[C@@]21C (stereo partly drawn) | 81.8% (inactive) |
| Nc1ccc2c(c1)c(N)nn2C(=O)Nc1ccc(Cc2ccccc2)cc1 | 55.5% (inactive) |
| Cc1cc(NCc2cc(Nc3ccnc4cc(Cl)ccc34)ccc2F)nc(N2CCSCC2)n1 | -10.4% (active) |
| CN(C)CCC=C1c2ccccc2C(C)(C)c2ccccc21 | 49.6% (inactive) |
| COc1ccc(NC(=O)CSc2nc(C)c(C(C)=O)n2-c2ccc([N+](=O)[O-])cc2)cc1 | 111% (inactive) |
| Cc1c(C(=O)NC(Cc2ccccc2)C(O)C(=O)NCc2ccc(F)cc2)[nH]c2ccccc2c1=O (stereo not drawn) | 109% (inactive) |
| CCN(CC)Cc1cccc(C(=O)OC)c1 | 76.3% (inactive) |
| O=c1ssc(Cl)c1-c1ccccc1 | 98.1% (inactive) |
| O=S(=O)(NCCCNc1cc(-c2c(-c3cccc(O)c3)nc3sccn23)ccn1)c1cccc(Cl)c1 | 22.8% (inactive) |
| O=c1[nH]nc(-c2ccccc2)c2c(-c3ccccc3)onc12 | 21.3% (inactive) |
| Cc1ccccc1NC(=O)N/C(N)=N/c1nc(-c2cccc([N+](=O)[O-])c2)cs1 | 35.9% (inactive) |
| CSc1n(Cc2ccc3ccccc3c2)c(C)c[n+]1Cc1ccc2ccccc2c1 | 1.28% (active) |
